An excerpt weighted towards active compounds, which were near 6.1% of everything screened.
D3 ag = qHTS of D3 Dopamine Receptor Agonist: qHTS. D3R DiscoveRx beta-arrestin cells, luminescence, 90 min. AID 652048, 2013. max activation, %. hit rate 0.58% among 410,000. D(3) dopamine receptor (Homo sapiens), P35462; in the data active means max activation above about 30%; further: 0% is about no effect
Target sequence (P35462 whole entry, looked up): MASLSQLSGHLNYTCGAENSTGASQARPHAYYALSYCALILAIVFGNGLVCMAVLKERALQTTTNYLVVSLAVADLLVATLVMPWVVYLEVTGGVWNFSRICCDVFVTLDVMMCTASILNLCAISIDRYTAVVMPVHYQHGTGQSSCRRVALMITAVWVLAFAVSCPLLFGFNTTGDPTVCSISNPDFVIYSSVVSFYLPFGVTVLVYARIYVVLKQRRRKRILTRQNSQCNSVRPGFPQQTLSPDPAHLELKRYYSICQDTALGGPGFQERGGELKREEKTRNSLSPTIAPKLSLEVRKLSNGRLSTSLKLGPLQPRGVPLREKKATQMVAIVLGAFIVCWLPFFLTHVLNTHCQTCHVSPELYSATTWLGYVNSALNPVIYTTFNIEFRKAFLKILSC
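Cells at 1500/well, incubated overnight, then treated with pinned compounds (dopamine as control) for 90 min at 37 degrees C. DiscoveRx reagent added for 30 - 60 minutes at room temperature; luminescence read.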
D1 potentiator = Potentiators of Human D1 Dopamine Receptor: qHTS. potentiation, % at 10 µM. HEK293 TREx D1 cells, calcium flux, dopamine EC20 potentiation. hit rate 0.036% among 360,000; in the data active means potentiation above about 30%; further: 0% is about no effect
D1 antag = Antagonist of Human D 1 Dopamine Receptor: qHTS | HEK293 TREx D1 cells, calcium flux, dopamine EC80; stronger effect = lower value | activity change, negative = inhibition, % at 10 µM | hit rate 3.2% among 360,000; in the data active means activity change below about -30%; further: on the % scale 0 is the no-effect control and ±100 the full control effect
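Inducible Hek293 Trex D1 cells (tetracycline, overnight, 30 C). Calcium dye 30–90 min RT. Antagonist mode: EC80 dopamine added after 180 s compound read.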
D1 ag = Allosteric Agonists of the Human D1 Dopamine Receptor: qHTS; D(1A) dopamine receptor (Homo sapiens), P21728; HEK293 T-REx D1 cells, calcium flux, agonist mode; activation, % at 2 µM; hit rate 1% among 360,000; in the data active means activation above about 30%; further: 0% is about no effect
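Agonism was scored from calcium flux recorded over 180 s (1 read/s) after pintool compound addition, following a 10-cycle baseline. Cells were inducible force-coupled HEK293 TREx D1, plated overnight at 30 C and loaded with no-wash calcium dye.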
DRD3 antagonist = qHTS of D3 Dopamine Receptor Antagonist: qHTS | D(3) dopamine receptor (Homo sapiens), P35462 | D3R cells, DiscoveRx beta-arrestin luminescence, antagonist mode; stronger effect = lower value | max response, negative = inhibition, % | hit rate 2.5% among 360,000 | AID 652054, 2013; in the data active means max response below about -50%; inconclusive means no clear call, values can overlap the other calls; further: on the % scale 0 is the no-effect control and ±100 the full control effect
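Cells expressing the human receptor were seeded at 1500 cells/well, incubated overnight at 37 degrees C in 5% CO2, then exposed to library compounds with dopamine controls for 90 minutes at 37 degrees C before luminescent detection.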
The depositor's hits bear a star; ? = inconclusive; · = no result shown.

SMILES	D3 ag	D1 potentiator	D1 antag	D1 ag	DRD3 antagonist
Cn1c(-c2ccc(Br)cc2)cnc1NCc1cccnc1	-2.8	-1.4	-0.9	-0.2	-62.5*
O=C(COc1ccc2ccccc2c1Br)N1CCCCC1	-2.0	-10.1	-31.7*	1.6	-1.8
OC1CC2CCC(C1)N2CCCN1c2ccccc2Sc2ccc(Cl)cc21 (centres undefined)	-15.8	·	·	·	-101.8*
CCCNC(=O)c1ccc2c(=O)c(O)c(C)[nH]c2c1	32.8*	-4.8	-5.8	3.8	21.3
O=C(CSc1nc2c([nH]c3ccccc32)c(=O)n1-c1ccccc1)N1CCCc2ccccc21	-11.3	-3.1	8.9	0.9	·
CC(C)Cn1c(CNC(=O)c2ccccc2)nc2ccccc21	10.8	-1.7	5.2	3.3	-55.6*
CCCCCn1c(C(C)NC(=O)CCC)nc2ccccc21 (centres undefined)	1.2	-5.5	-30.1*	0.2	16.0
Cc1ccc([N+](=O)[O-])cc1NC(=O)CN1CCCCC1	-3.2	-2.6	13.5	-1.6	-78.0*
CC(C)(C)/C(O)=C/c1nc2ccccc2[nH]c1=O	8.3	-0.8	-6.6	44.8*	-14.8
COC(=O)CCSc1cc(NCCOC(C)=O)c([N+](=O)[O-])c2nonc12	-2.6	-6.8	3.3	-0.2	-11.6
Cc1ccc(NC(=O)CSc2nc(-c3ccco3)cc(C(F)(F)F)n2)cc1C	8.7	-2.6	-12.4	3.6	20.6
COc1ccc(S(=O)(=O)N(C)C2CCN(C)CC2)cc1	-6.5	3.8	9.5	-1.9	-25.7
COc1cccc(/C=C/C(=O)c2ccc(NC3=NCCCS3)cc2)c1	-8.2	-9.5	-21.3	16.9	-53.7*
OC(COCc1ccc(Cl)cc1)CN1CCN(c2ccccn2)CC1 (centres undefined)	59.0*	-1.1	2.9	3.0	0.0
COc1ccc(C(CCNCc2ccc(F)cc2)c2ccc(F)cc2)cc1 (centres undefined)	-10.6	9.8	-0.5	45.9*	-12.2
COc1cc(/C=C2\CC(C(C)(C)C)C/C(=C\c3cc(OC)c(OC)c(OC)c3)C2=O)cc(OC)c1OC (centres undefined)	2.0	-3.3	1.0	32.0*	1.5
CCCOc1cccc(-c2cc(C(=O)N/N=C/c3ccccn3)c3ccccc3n2)c1	-26.8	-1.7	13.4	0.5	?
O=S(=O)(Nc1ccc(S(=O)(=O)Nc2ccccc2)cc1)c1ccccc1	-2.6	1.4	10.7	20.3	13.0
CC1C(=O)N2CCCc3cc(S(=O)(=O)N4CCN(c5ccc(F)cc5)CC4)cc1c32 (centres undefined)	-7.7	11.8	-46.1*	3.0	-18.2
CC1CC(C)CN(CCCNC(=O)c2nn(C)c3c2CS(=O)(=O)c2ccccc2-3)C1 (centres undefined)	4.3	0.3	-42.1*	-0.5	-19.1
Clc1ccc(-c2ccc(CNCc3ccccn3)o2)cc1	-21.6	-5.0	-13.3	4.8	-69.2*
CCCCOc1ccc(C(=O)NCC2(c3ccccc3)CCOCC2)cc1	4.5	-4.4	-40.2*	11.8	5.4
O=C(Nc1ccc(Cl)cc1)C1CCN(S(=O)(=O)c2ccc(Br)s2)CC1	0.3	-3.4	-14.4	2.4	·
CC1CCC(NC(=O)C(Cc2ccccc2)n2cccc2)CC1 (centres undefined)	-5.3	-8.8	-11.0	-0.6	6.9
CCN1CCN(c2nc(Nc3ccc(C)c(C)c3)nc(N)c2[N+](=O)[O-])CC1	-38.6	-2.1	-2.5	15.7	-82.9*
SMILES	D3 ag	D1 potentiator	D1 antag	D1 ag	DRD3 antagonist
Cc1cccc(N=C2NC(=O)/C(=C/c3cccn3C)S2)c1	-10.8	1.6	-0.1	1.6	-25.7
O=S(=O)(c1ccc(NC(=S)N2CCN(c3ccccc3F)CC2)cc1)N1CCOCC1	-0.7	-11.5	-31.4*	10.8	-7.8
CCOC(=O)c1cc2c(=O)n3ccccc3nc2n(CC(C)C)c1=NC(=O)C(C)Oc1ccccc1 (centres undefined)	-5.6	0.2	21.1	0.8	·
COCCCNC(=S)NNC(=O)c1ccc2c(c1)OCO2	7.3	-2.4	-5.1	1.3	10.6
O=C(Nc1ccccc1Oc1ccccc1)[C@@H]1O[C@H](CO)[C@H](O)[C@H](O)[C@H]1O	-33.4	·	·	·	-162.1*
Cc1cccc(NC(=O)CN2C(=O)C3(SCC(=O)N3c3ccccc3)c3ccccc32)c1 (centres undefined)	-9.1	-1.0	-36.5*	4.9	·
Cn1c(=O)c2c(nc(Sc3ncnn3CC(=O)N3CCOCC3)n2C)n(C)c1=O	-5.4	0.6	0.0	1.5	-9.7
Cc1cc(C)n(/N=C/c2cc(Cl)cc(Cl)c2O)c(=O)c1	-27.9	-1.4	0.9	2.8	-76.8*
COc1ccc(CC(=O)Nc2cc(Cl)ccc2O)cc1	-16.9	-4.5	-34.6*	16.2	-22.1
Cc1noc(C)c1-c1ccc(C(=O)N2CCN(C)CC2)c2occc12	-14.1	·	·	·	0.0
CC(C)CNc1nc(NC(C)(C)C)nc(Oc2ccc(=O)n(-c3ccccc3)n2)n1	9.6	0.7	15.6	-0.2	·
CNC(=O)C(=O)NCCC1CCCCN1S(=O)(=O)c1cccs1 (centres undefined)	-7.7	0.6	-4.9	1.6	-24.3
CC(C)[C@H](NC(=O)OCc1ccccc1)C(=O)OCC(=O)N1CCN(c2ccc(F)cc2)CC1	1.3	-2.0	-65.2*	5.7	-1.8
CCCCCCCCOC(=O)C[N+](C)(C)C/C=C(/C)Cl	1.3	-5.5	9.0	0.6	19.5
CCOC(=O)c1c(NC(=O)CSc2nc3ccc(C)cc3[nH]2)sc2c1CC(C)(C)NC2(C)C	-9.4	0.8	11.4	48.1*	?
CCOc1ccc(-c2csc(-c3c(N)c(C(=O)c4ccc5c(c4)OCO5)n4ccccc34)n2)cc1	-12.7	-3.1	-1.1	41.8*	·
COc1ccccc1N1CCN(C(=O)CSc2nc3ccccc3nc2Cc2ccc(C)cc2)CC1	34.3*	6.0	3.4	-1.1	·
CC(C)=CCC/C(C)=C/CNC(=O)C[C@H]1C[C@H](C(=O)N2CCCCC2)[C@@]2(C)c3[nH]c4ccc(Cl)cc4c3CCN2C1=O	-13.8	·	·	·	0.0
Cc1c(C(=O)N2CCOCC2)sc(NC(=O)c2ccc3c(c2)OCO3)c1C#N	0.7	1.2	-33.8*	1.3	14.9
CCSc1nnc2c(n1)OC(c1ccc(OC)cc1OC)N(C(C)=O)c1ccccc1-2 (centres undefined)	0.6	-1.4	-16.9	0.1	·
COc1cccc(N2CCN(S(=O)(=O)c3cc(-c4cc(C)no4)ccc3C)CC2)c1	4.2	-4.8	-6.1	1.1	·
COCCNC(=O)c1ccc2nc(CCc3ccccc3)oc2c1	7.9	-5.0	-36.3*	2.2	·
Cc1ccc(C(=O)NNC(=S)NC(=O)c2ccccc2)cc1	-6.0	·	·	·	-20.8
CNc1nc(NCc2ccccc2)c2ccccc2n1	-3.3	-7.8	-37.4*	33.9*	18.9
CCc1cccc(NC(=O)Nc2ccc3c(c2)N(C)C(=O)c2ccccc2S3)c1	9.0	1.2	-38.9*	-0.8	·

From PubChem
